Assay outcomes: PubChem BioAssay, several laboratories
V-ATPase pHluor: regulators of yeast V-ATPase proton transport. S. cerevisiae, pHLuorin cytosolic pH fluorescence. 0.37% of 350,000 active. AID 504577. response, % at 10 µM; in the data active = response mostly above about 7.3%, no sharp cut-off; inactive = mostly below about 5.4%; note: actives read high
proKLK7 act: activators of human kallikrein-7 zymogen; activation, % at 7 µM; purified proKLK7, EDANS-DABCYL substrate fluorescence; 100% is mature enzyme control, 0% vehicle; P49862; AID 652039; 0.9% of 370,000 active;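 active = activation above the mean of all tested compounds plus 3 SD, computed per campaign excluding outliers beyond control limits, cut at about 13% in these data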
ADAM17 inh: ADAM17 inhibition, QFRET primary screen | P78536 | recombinant ADAM17, EDANS/DABCYL FRET peptide cleavage | inhibition, % at 6.95 µM | 0.83% of 370,000 active | AID 720648;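 active = inhibition above the mean of compounds lying between control limits plus 3 SD, set per campaign, cut at about 8.5% in these data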
Target sequence (P78536 215-824 limits assumed): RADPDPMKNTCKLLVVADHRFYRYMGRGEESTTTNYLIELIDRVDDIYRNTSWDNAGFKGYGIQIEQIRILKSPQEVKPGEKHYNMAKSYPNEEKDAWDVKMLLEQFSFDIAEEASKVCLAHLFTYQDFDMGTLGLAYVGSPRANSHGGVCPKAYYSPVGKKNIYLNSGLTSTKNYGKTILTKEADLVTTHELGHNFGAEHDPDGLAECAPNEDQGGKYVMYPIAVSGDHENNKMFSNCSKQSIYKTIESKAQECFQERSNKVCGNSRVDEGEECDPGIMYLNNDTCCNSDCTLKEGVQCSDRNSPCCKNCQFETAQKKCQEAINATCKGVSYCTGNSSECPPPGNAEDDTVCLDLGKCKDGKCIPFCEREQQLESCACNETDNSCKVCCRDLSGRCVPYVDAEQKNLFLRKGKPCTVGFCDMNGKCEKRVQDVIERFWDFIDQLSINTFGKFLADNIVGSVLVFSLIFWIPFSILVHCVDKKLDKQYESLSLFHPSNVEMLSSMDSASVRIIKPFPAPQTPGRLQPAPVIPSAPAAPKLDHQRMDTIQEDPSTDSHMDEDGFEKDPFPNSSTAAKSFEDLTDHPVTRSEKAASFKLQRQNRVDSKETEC
ADAM10 inh: ADAM10 inhibition, QFRET primary screen; O14672; recombinant ADAM10, EDANS/DABCYL FRET peptide cleavage, 3 h; inhibition, % at 7 µM; 0.62% of 370,000 active; AID 720582;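 active = inhibition above a per-campaign cutoff equal to the mean of compounds falling between control-based bounds plus 3 SD, cut at about 20% in these data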
proKLK7 act conf: proKLK7 activation, confirmation; 68% of 3,200 active; purified proKLK7, EDANS-DABCYL substrate fluorescence; scaled: vehicle 0, mature enzyme 100; activation, % at 7 µM; shares compounds with proKLK7 act; AID 686949;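 active = activation, as change over the incubation, above the mean of all tested compounds plus 3 SD, cut at about 13% in these data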
EDANS interfere: fluorescence interference counter-screen for KLK7 activators; shares compounds with proKLK7 act; EDANS-DABCYL substrate fluorescence interference, no enzyme, 4 h; solvent 0%, active enzyme control 100%; activation, % at 7 µM; 80% of 3,200 active;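 active = activation above the all-compound mean plus 3 SD, ignoring values outside control-based bounds, cut at about 4.8% in these data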;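 note: value is the 4 h activation minus the activation read at time zero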
EDANS interf: optically interferes with EDANS-DABCYL fluorescence, kallikrein-7 activator counter-screen; EC50, µM; EDANS-DABCYL peptide fluorescence interference, no enzyme; 20% of 250 active; shares compounds with proKLK7 act;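 active = compounds that raise the fluorescence signal in this interference counterscreen, with EC50 at or below 10 µM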;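 note: intact quenched peptide substrate alone read at 355 nm excitation and 520 nm emission; signal is fluorescence gain from T0 to T4 after four hours at room temperature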
Large screens that a line does not name were inactive (follow-up assays come after a bar, where shown). Rows were chosen to be rich in hits. Some 2.3% of all compounds tested hit in one or more screens of this group.

COc1cc(OC)cc(C(=O)Nc2cc(-c3cn4cccnc4n3)ccc2C)c1	proKLK7 act 13.6 | proKLK7 act conf inactive | EDANS interfere inactive
CC(C)C(c1nnnn1Cc1ccccc1)N1CCN(Cc2ccco2)CC1 (stereo unspecified)	none
COc1cccc(CNC(=O)C2CCC(CNS(=O)(=O)c3cccc4cccnc34)CC2)c1OC (stereo unspecified)	none (no result: V-ATPase pHluor)
CC1=N/C(=C\c2ccc([N+](=O)[O-])cc2)C(=O)N1c1ccc(C)c(Cl)c1	none (no result: V-ATPase pHluor)
COC(=O)[C@]12C[C@H](CC(=O)N3CCN(C(=O)C4CC4)CC3)C(=O)N(Cc3ccc4c(c3)OCO4)C1=C[C@H](C(C)C)O[C@@H]2C1CC1	none (no result: V-ATPase pHluor)
COc1cccc(CN(C)Cc2cc(=O)oc3cc(O)c(Cl)cc23)c1	proKLK7 act 38 | proKLK7 act conf 28 | EDANS interfere 37
Cc1ccc(S(=O)(=O)ON2C(=O)c3cccc4cccc(c34)C2=O)cc1	proKLK7 act 19 | proKLK7 act conf inactive | EDANS interfere 39
COc1cc2c(cc1OC)C(C(N)=O)NCC2 (stereo unspecified)	proKLK7 act 54.4 | proKLK7 act conf inactive | EDANS interfere inactive
O=[N+]([O-])c1cc2c(ccc3occc32)o1	none (no result: V-ATPase pHluor)
Cc1oc2cc(OC(=O)c3ccco3)ccc2c(=O)c1-c1nc2ccccc2n1C	proKLK7 act 16 | proKLK7 act conf 115 | EDANS interfere 104
COC(=O)C1=C(C)N(Cc2cccc(C(F)(F)F)c2)C(=NCc2ccc(OC)cc2)NC1c1ccccc1 (stereo unspecified)	none (no result: V-ATPase pHluor)
S=c1[nH]nc(-c2cc3c(s2)-c2ccccc2CC3)o1	proKLK7 act 38.8 | proKLK7 act conf 70.0 | EDANS interfere 69.6
CCCOc1ccc2cc(-c3ccccn3)c(=O)oc2c1	proKLK7 act 25.4 | proKLK7 act conf 55.3 | EDANS interfere 67.3
CC(C)(C)N1Cc2nnn(Cc3ccccc3)c2-c2cc(F)ccc2S1(=O)=O	none (no result: V-ATPase pHluor)
COC(=O)C1=C(C)N(Cc2ccccc2C(F)(F)F)C(=NCc2ccccc2)NC1c1ccc(Cl)cc1 (stereo unspecified)	none (no result: V-ATPase pHluor)
CCC(=O)N1CCc2cc(Br)c(S(=O)(=O)NC3CCN(Cc4ccccc4)CC3)cc21	none (no result: V-ATPase pHluor)
COc1ccc2c3c([nH]c2c1)C1=NCC[C@]12c1ccccc1N=CN2CC3	none (no result: V-ATPase pHluor, proKLK7 act)
CNc1nc(NCc2ccccc2)c2sccc2n1	none (no result: V-ATPase pHluor)
Nn1c(SC/C=C/c2ccccc2)nnc1-c1cccnc1	none
COc1ccc(-n2c(COc3ccccc3)nnc2SCC(=O)Nc2ccc(OCc3ccccc3)cc2)cc1	none (no result: V-ATPase pHluor)
CCCCCNc1nc(NCCCO)c(C#N)c2c1CN(C)CC2	proKLK7 act 19.8 | proKLK7 act conf 16.8 | EDANS interfere 22.7
CCOc1ccccc1N(CC(=O)Nc1cccnc1)S(C)(=O)=O	none
C(=C\c1ccccc1)/CN1CCN(C(c2ccccc2)c2nnnn2Cc2ccccc2)CC1 (stereo unspecified)	none (no result: V-ATPase pHluor)
CC(=O)N1CCC2(CC1)CC(=O)c1cc(OCC(=O)N3CCCC3)ccc1O2	proKLK7 act 40.2 | proKLK7 act conf 52.5 | EDANS interfere 55.3
Cc1ccc2nc3c(c(N)c2c1)CCN3c1ccccc1	proKLK7 act 106 | proKLK7 act conf inactive | EDANS interfere inactive
COc1ccc(-c2[nH]nc3oc(=O)cc(C)c23)cc1	proKLK7 act 13 | proKLK7 act conf 15 | EDANS interfere 21
Cc1ccc(C2NC(=O)c3n[nH]c(C)c32)cc1 (stereo unspecified)	none (no result: V-ATPase pHluor)
COC(=O)/C(C#N)=C1/C=Cc2ccccc2N1	none
Clc1ccc(-c2nnc3n2N=C(c2ccc(-c4ccccc4)cc2)CS3)c(Cl)c1	none (no result: V-ATPase pHluor)
COCCNC(=O)/C(C#N)=C/c1cn(CC(=O)NCc2ccco2)c2ccccc12	proKLK7 act 74.8 | proKLK7 act conf inactive | EDANS interfere 5.8
C#CCNC(=O)C[C@H]1C[C@@]2(C(=O)OC)C(=C[C@H](C(C)C)O[C@@H]2C2CC2)N(Cc2ccc(Cl)cc2Cl)C1=O	none (no result: V-ATPase pHluor)
Cc1cccn2c(=O)c3cc(C(=O)N4CCCC(C)C4)sc3nc12 (stereo unspecified)	none
CCCc1cc(=O)oc2cc(OC(=O)CN3C(=O)NC4(CCCC4)C3=O)ccc12	proKLK7 act 62 | proKLK7 act conf 224 | EDANS interfere 193
CC(C)(C)CC(C)(C)Nc1c(-c2ccc(O)cc2)nc2cnccn12	proKLK7 act 39.3 | proKLK7 act conf inactive | EDANS interfere inactive
COC(=O)[C@@]12CCCCC3=C1N(CCC3)C(=O)[C@H]2CC(=O)NCCC(C)C	none (no result: V-ATPase pHluor)
Cc1ccc(C(=O)COC(=O)CSc2cccc3cccnc23)c(C)c1	proKLK7 act 14.9 | proKLK7 act conf inactive | EDANS interfere 12.4
CC(=O)c1ccc(OCCCC(=O)Nc2ccc(C)c(S(=O)(=O)N3CCCCC3)c2)cc1	none
O=c1nc(-c2ccccc2)cc(-c2ccccc2)[nH]1	none
C=C(C)Cn1c2ccc(NC(=O)CCOCC)cc2c(=O)n1C	proKLK7 act 24.2 (no result: V-ATPase pHluor) | proKLK7 act conf 19.1 | EDANS interfere 21.6
CN(C)C(=O)COc1ccc2cc(-c3ccccc3)c(=O)oc2c1	proKLK7 act 33.2 | proKLK7 act conf 66.2 | EDANS interfere 73.5
CCCCOCC1CN(CCCC)S(=O)(=O)c2c(cccc2N2CCCCC2)O1 (stereo unspecified)	none (no result: V-ATPase pHluor)
CCOC(=O)NN1C(=O)c2ccccc2NC1C (stereo unspecified)	proKLK7 act 13.3 | proKLK7 act conf 25.5 | EDANS interfere 28.3
N#Cc1cc2ccc(N3CCOCC3)cc2cc1C#N	proKLK7 act 33.6 | proKLK7 act conf inactive | EDANS interfere inactive
O=c1c2ccccc2n(CC(O)CN2CCCCC2)c2ccccc12 (stereo unspecified)	proKLK7 act 33.8 | proKLK7 act conf 28.8 | EDANS interfere 28.6
Cc1cc2c3c(ccc(C)c3n1)N=CN2c1ccccc1	proKLK7 act 62 | proKLK7 act conf inactive | EDANS interfere 4.8
COc1cc(NC(=O)C2CCCN(S(=O)(=O)c3ccc(C)c(C)c3)C2)cc(OC)c1 (stereo unspecified)	none (no result: V-ATPase pHluor)
Cc1cc(=O)c2c(N(C)C)cccc2[nH]1	proKLK7 act 82.5 | proKLK7 act conf 56.8 | EDANS interfere 69.3
OC[C@@H]1CC[C@@H]2O[C@H](CCc3ccc(-c4ccc(F)cc4)cc3)[C@@H](n3cc(C4CC4)nn3)C[C@@H]2O1	none (no result: V-ATPase pHluor)
CCOC(=O)C1=CCN(S(=O)(=O)c2ccc([N+](=O)[O-])cc2)C1c1ccc(C)cc1 (stereo unspecified)	none (no result: V-ATPase pHluor)
